Laboratory results as given in PubChem BioAssay (EPA / NIEHS).
Activity calls are given as the source filed them. The calls were made as follows: active = hit-call score of the fitted dose curve at least 0.9, where 1 is the maximum; inactive = score below 0.9.

Experiments:
[1] = target: Bile acid receptor (Homo sapiens) (UniProt Q96RI1); assay: ATG_IR1_CIS: Attagene CIS-FACTORIAL HepG2 Assay for human Nuclear Receptor Subfamily 1 Group H Member 4 (NR1H4), IR1 submotif (AID 2282946); conditions: IR1 reporter transcription, actives raise or lower the signal
In short: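 Transient MRTU transfection, HepG2; 24 h dosing; RNA → RT-PCR → 6-FAM primer extension → HpaI digest → capillary electrophoresis fluorescence. Gain/loss of signal fitted relative to DMSO.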

[2] = ATG_GRE_CIS: Attagene CIS-FACTORIAL HepG2 Assay for human Glucocorticoid Response Elements (GRE) (AID 2282947); conditions: HepG2 GRE cis-reporter, Attagene multiplex mRNA; actives raise or lower the signal
In short: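 HepG2 cells transiently transfected with multiple cis-promoter reporter units measure endogenous TF activity; 24 h compound exposure. Reporter mRNA quantified by RT-PCR, FAM labelling, HpaI digestion and capillary electrophoresis; bidirectional fit vs DMSO baseline.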

[3] = ATG_ISRE_CIS: Attagene CIS-FACTORIAL HepG2 Assay for human Interferon Regulatory Factor 1 (IRF1) binding to an Interferon-Stimulated Response Element (ISRE) (AID 2282948); conditions: HepG2 ISRE cis-reporter (Attagene), mRNA transcription readout; actives raise or lower the signal
In short: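 Transfected HepG2 (multiple reporter transcription units, cis elements) dosed 24 h. RNA → oligo(dT) RT → PCR → 6-FAM primer extension → HpaI → CE. DMSO = negative control/baseline.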

[4] = ATG_M_32_CIS: Attagene CIS-FACTORIAL HepG2 Assay for M32 Transcription Factor (Internal Marker) (AID 2282949); conditions: HepG2 Attagene cis-factorial M32 reporter, mRNA; actives raise or lower the signal;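 also: background control marker of the multiplexed CIS panel rather than a real target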
In short: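 Following 24 h chemical exposure of HepG2 cells transiently expressing cis-promoter reporter constructs, reporter transcript levels were determined by RT-PCR with fluorescent labelling and capillary electrophoresis, then fitted bidirectionally against DMSO.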

[5] = ATG_M_06_CIS: Attagene CIS-FACTORIAL HepG2 Assay for M06 Transcription Factor (Internal Marker) (AID 2282950); conditions: HepG2 Attagene CIS-FACTORIAL M06 internal marker reporter; actives raise or lower the signal
In short: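 Cells (HepG2, transiently carrying cis-driven reporter units) receive chemical for 24 h before RNA isolation. Reporter cDNA is PCR-amplified, FAM-labelled by primer extension, HpaI-digested and sized on a capillary analyser.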

[6] = target: Hypoxia-inducible factor 1-alpha (Homo sapiens) (UniProt Q16665); assay: ATG_HIF1a_CIS: Attagene CIS-FACTORIAL HepG2 Assay for human Hypoxia Inducible Factor 1 (HIF1A) (AID 2282951); conditions: HepG2 Attagene cis-factorial HIF1a reporter transcription; actives raise or lower the signal
In short: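 Dosed 24 h, transfected HepG2 cells yielded total RNA whose reporter transcripts were RT-PCR-amplified and sized by capillary electrophoresis using fluorescent labelling; DMSO defined baseline, with gain and loss of signal both fitted.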

[7] = target: Hepatocyte nuclear factor 6 (Homo sapiens) (UniProt Q9UBC0); assay: ATG_HNF6_CIS: Attagene CIS-FACTORIAL HepG2 Assay for human Hepatocyte Nuclear Factor 6 (HNF6) (AID 2282952); conditions: HepG2 Attagene cis-factorial HNF6 reporter transcription; actives raise or lower the signal
In short: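 HepG2 cells transiently transfected with cis-element-driven multiplexed reporter units measuring endogenous transcription factor activity. After 24 h exposure, reporter mRNA quantified by RT-PCR, FAM-labelled fragments and capillary electrophoresis; bidirectional fitting versus DMSO.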

[8] = target: Heat shock factor protein 1 (Homo sapiens) (UniProt Q00613); assay: ATG_HSE_CIS: Attagene CIS-FACTORIAL HepG2 Assay for human Heat Shock Transcription Factor 1 (HSE) (AID 2282953); conditions: HepG2 HSE cis-reporter, Attagene RNA transcription; actives raise or lower the signal
In short: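 Liver-derived HepG2 cells carry transiently introduced multiple reporter units governed by cis promoters. Reporter RNA measured 24 h post-dose through reverse transcription, PCR amplification, fluorescent labelling and capillary electrophoresis, normalised to DMSO.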

[9] = ATG_MRE_CIS: Attagene CIS-FACTORIAL HepG2 Assay for human Metal Responsive Element (MRE) (AID 2282954); conditions: HepG2 MRE cis-reporter transcription, Attagene multiplex; actives raise or lower the signal
In short: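 HepG2 cells transiently transfected with multiple cis-element reporter units measure endogenous MTF1-driven transcription. After 24 h compound exposure, reporter mRNA is quantified by RT-PCR with 6-FAM labelling, HpaI digestion and capillary electrophoresis; bidirectional fits versus DMSO.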

[10] = ATG_PBREM_CIS: Attagene CIS-FACTORIAL HepG2 Assay for human Phenobarbital-responsive Enhancer Module (PBREM) (AID 2282955); conditions: HepG2 PBREM cis-reporter, Attagene multiplexed transcription; actives raise or lower the signal
In short: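 Transfected liver-derived HepG2 cells exposed 24 h; PBREM reporter transcript quantified via RT-PCR and capillary electrophoresis, with activity in either direction referenced to DMSO.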

[11] = target: Paired box protein Pax-6 (Homo sapiens) (UniProt P26367); assay: ATG_Pax6_CIS: Attagene CIS-FACTORIAL HepG2 Assay for human Paired Box 6 (PAX6) (AID 2282956); conditions: HepG2 CIS-FACTORIAL PAX6 reporter transcription, RNA readout; actives raise or lower the signal
In short: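 Transient MRTU transfection of HepG2 → compound exposure 24 h → TriZol RNA, oligo(dT) RT → PCR, 6-FAM primer extension, HpaI cut → capillary electrophoresis; activity fitted both directions against DMSO.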

[12] = ATG_PXRE_CIS: Attagene CIS-FACTORIAL HepG2 Assay for human Pregnane X Receptor Element (PXRE) (AID 2282957); conditions: HepG2 Attagene CIS-FACTORIAL PXRE reporter, mRNA; actives raise or lower the signal
In short: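 HepG2 cells transiently transfected with cis-element-driven multiplexed reporter units; after 24 h chemical exposure, reporter mRNA measured by RT-PCR, 6-FAM labelling, HpaI digestion and capillary electrophoresis. Bidirectional fitting relative to DMSO.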

[13] = ATG_Sox_CIS: Attagene CIS-FACTORIAL HepG2 Assay for human SRY-box transcription factor (SOX) (AID 2282960); conditions: HepG2 Attagene cis-factorial SOX reporter, mRNA; actives raise or lower the signal
In short: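 Gain- or loss-of-signal endpoint, fitted bidirectionally with DMSO as negative control. Based on reporter mRNA from transfected HepG2 cells harvested 24 h post-treatment and quantified via RT-PCR and capillary electrophoresis.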

[14] = target: Transcription factor Sp1 (Homo sapiens) (UniProt P08047); assay: ATG_Sp1_CIS: Attagene CIS-FACTORIAL HepG2 Assay for human Specificity Protein 1 (Sp1) (AID 2282961); conditions: HepG2 Sp1 cis-reporter transcription, actives raise or lower the signal
In short: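 Endpoint reflects endogenous Sp1 transcriptional activity, not an exogenous fusion protein: HepG2 cells with transfected cis-regulated reporters, 24 h dosing, RT-PCR/capillary electrophoresis mRNA read-out, DMSO-normalised bidirectional fit.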

[15] = ATG_SREBP_CIS: Attagene CIS-FACTORIAL HepG2 Assay for human Sterol Regulatory Element Binding (SREBP) (AID 2282962); conditions: HepG2 Attagene cis-factorial SREBP reporter, mRNA; actives raise or lower the signal
In short: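 Transfected HepG2 (cis-regulated reporter library, endogenous TFs) → compound 24 h → total RNA → oligo(dT) RT → reporter-specific PCR → FAM primer extension, HpaI cut → CE fluorescence. Fit bidirectional vs DMSO.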

[16] = target: Signal transducer and activator of transcription 3 (Homo sapiens) (UniProt P40763); assay: ATG_STAT3_CIS: Attagene CIS-FACTORIAL HepG2 Assay for human Signal Transducer and Activator of Transcription 3 (STAT3) (AID 2282963); conditions: HepG2, Attagene cis-factorial STAT3 reporter transcription; actives raise or lower the signal
In short: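 HepG2 cells transiently transfected with cis-element-driven multiple reporter transcription units; after 24 h chemical exposure, reporter mRNA measured by RT-PCR, 6-FAM primer-extension labelling, HpaI digestion and capillary electrophoresis. Bidirectional fitting versus DMSO baseline.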

[17] = ATG_TCF_b_cat_CIS: Attagene CIS-FACTORIAL HepG2 Assay for human T-Cell-Factor with beta-catenin (TCF/b-cat) (AID 2282965); conditions: HepG2 TCF/beta-catenin cis-reporter transcription, actives raise or lower the signal
In short: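 HepG2 cells transiently transfected with multiple cis-promoter-regulated reporter transcription units, so endogenous transcription factor activity is measured. Reporter mRNA read 24 hours after dosing by RT-PCR, fluorescent labelling and capillary electrophoresis; bidirectional fitting against DMSO.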

[18] = ATG_PPRE_CIS: Attagene CIS-FACTORIAL HepG2 Assay for human Peroxisome Proliferator-activated Response Element (PPRE) (AID 2282958); conditions: HepG2 PPRE cis-element reporter, Attagene transcription factor profiling; actives raise or lower the signal
In short: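 Measured endpoint: PPRE-controlled reporter mRNA, detected by RT-PCR and capillary electrophoresis fluorescence, from transiently transfected HepG2 cells 24 h after dosing. Curves fitted in both directions using DMSO baseline.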

[19] = ATG_RORE_CIS: Attagene CIS-FACTORIAL HepG2 Assay for human RAR-related Orphan Receptor Element (RORE) (AID 2282959); conditions: HepG2 Attagene cis-factorial RORE reporter, mRNA; actives raise or lower the signal
In short: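 Transiently transfected HepG2 reporter cells were treated 24 h. Reporter transcripts were detected by RT-PCR and capillary electrophoresis, with bidirectional fitting against DMSO.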

[20] = ATG_TA_CIS: Attagene CIS-FACTORIAL HepG2 Assay for human TA Basal Promoter (AID 2282964); conditions: HepG2 Attagene CIS-factorial TA basal promoter reporter; actives raise or lower the signal
In short: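 Background internal-marker endpoint from a 52-component HepG2 cis-reporter panel. Cells treated 24 h; reporter transcripts quantified via RT-PCR and CE fluorescence against DMSO baseline.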

Measured: AC50

Sequence of Bile acid receptor (Homo sapiens) (Q96RI1 whole entry, looked up): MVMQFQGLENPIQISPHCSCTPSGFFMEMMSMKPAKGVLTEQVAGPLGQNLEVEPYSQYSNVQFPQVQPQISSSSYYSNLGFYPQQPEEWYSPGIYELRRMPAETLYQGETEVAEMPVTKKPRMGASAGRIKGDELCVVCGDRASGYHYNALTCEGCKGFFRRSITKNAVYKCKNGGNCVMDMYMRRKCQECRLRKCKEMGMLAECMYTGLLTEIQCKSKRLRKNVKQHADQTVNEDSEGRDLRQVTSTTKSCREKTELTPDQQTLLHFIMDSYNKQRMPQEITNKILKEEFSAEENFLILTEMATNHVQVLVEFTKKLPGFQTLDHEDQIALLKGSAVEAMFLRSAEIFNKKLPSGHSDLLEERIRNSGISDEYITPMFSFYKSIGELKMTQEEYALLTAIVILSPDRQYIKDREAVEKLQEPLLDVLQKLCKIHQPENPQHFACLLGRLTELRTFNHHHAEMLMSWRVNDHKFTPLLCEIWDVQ
Sequence of Signal transducer and activator of transcription 3 (Homo sapiens) (P40763 whole entry, looked up): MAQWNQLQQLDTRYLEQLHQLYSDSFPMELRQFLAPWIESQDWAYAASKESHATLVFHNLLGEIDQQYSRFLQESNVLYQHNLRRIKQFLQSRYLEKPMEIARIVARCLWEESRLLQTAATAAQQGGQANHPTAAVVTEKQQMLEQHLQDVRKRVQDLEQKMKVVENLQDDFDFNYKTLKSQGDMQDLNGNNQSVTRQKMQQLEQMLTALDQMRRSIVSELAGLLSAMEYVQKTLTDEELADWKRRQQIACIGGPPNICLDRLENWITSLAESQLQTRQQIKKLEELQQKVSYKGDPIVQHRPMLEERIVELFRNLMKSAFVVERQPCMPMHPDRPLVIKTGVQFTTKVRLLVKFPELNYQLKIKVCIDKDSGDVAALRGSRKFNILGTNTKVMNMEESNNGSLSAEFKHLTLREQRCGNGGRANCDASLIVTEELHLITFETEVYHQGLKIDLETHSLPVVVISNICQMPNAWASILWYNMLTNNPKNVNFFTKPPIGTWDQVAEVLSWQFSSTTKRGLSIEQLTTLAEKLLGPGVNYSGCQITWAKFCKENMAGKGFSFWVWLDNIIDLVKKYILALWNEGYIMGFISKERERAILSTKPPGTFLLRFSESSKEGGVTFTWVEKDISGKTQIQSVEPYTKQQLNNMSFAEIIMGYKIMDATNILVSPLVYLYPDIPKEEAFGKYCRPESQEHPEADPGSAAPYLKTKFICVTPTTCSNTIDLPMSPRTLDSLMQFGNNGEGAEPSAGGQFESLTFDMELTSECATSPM
Sequence of Transcription factor Sp1 (Homo sapiens) (P08047 whole entry, looked up, the tested form may be a part): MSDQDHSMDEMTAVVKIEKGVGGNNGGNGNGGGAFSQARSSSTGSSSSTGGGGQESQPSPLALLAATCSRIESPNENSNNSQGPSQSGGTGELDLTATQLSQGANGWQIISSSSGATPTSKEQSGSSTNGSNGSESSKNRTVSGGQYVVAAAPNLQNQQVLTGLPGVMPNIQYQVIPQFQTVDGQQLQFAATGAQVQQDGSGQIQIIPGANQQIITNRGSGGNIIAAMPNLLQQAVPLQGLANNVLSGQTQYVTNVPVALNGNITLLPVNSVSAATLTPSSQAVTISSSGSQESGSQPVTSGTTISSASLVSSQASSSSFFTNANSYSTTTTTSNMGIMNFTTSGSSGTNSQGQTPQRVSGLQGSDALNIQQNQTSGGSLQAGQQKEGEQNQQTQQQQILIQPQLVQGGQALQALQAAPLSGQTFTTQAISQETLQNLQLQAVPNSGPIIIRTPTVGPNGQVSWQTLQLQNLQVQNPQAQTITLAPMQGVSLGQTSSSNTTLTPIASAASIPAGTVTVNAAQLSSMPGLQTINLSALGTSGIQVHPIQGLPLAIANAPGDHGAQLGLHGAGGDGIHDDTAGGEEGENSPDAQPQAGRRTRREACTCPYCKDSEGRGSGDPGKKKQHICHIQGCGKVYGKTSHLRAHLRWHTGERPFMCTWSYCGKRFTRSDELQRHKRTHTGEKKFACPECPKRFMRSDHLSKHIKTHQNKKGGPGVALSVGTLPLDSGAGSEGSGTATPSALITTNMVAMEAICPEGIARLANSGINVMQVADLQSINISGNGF
Sequence of Heat shock factor protein 1 (Homo sapiens) (Q00613 whole entry, looked up): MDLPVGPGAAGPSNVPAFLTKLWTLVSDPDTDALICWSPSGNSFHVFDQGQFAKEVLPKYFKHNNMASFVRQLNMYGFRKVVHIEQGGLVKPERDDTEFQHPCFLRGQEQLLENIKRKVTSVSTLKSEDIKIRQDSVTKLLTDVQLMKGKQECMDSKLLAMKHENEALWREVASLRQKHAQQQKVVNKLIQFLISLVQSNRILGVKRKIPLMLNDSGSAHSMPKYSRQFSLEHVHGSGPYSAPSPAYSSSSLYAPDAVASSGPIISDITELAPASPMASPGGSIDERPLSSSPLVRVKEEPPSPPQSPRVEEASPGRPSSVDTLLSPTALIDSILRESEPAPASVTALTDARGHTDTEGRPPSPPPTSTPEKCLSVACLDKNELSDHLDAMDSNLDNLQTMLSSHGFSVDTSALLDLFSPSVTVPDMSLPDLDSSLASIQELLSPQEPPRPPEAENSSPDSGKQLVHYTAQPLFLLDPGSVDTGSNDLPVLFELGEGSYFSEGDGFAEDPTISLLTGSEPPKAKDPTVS
Sequence of Hypoxia-inducible factor 1-alpha (Homo sapiens) (Q16665 whole entry, looked up): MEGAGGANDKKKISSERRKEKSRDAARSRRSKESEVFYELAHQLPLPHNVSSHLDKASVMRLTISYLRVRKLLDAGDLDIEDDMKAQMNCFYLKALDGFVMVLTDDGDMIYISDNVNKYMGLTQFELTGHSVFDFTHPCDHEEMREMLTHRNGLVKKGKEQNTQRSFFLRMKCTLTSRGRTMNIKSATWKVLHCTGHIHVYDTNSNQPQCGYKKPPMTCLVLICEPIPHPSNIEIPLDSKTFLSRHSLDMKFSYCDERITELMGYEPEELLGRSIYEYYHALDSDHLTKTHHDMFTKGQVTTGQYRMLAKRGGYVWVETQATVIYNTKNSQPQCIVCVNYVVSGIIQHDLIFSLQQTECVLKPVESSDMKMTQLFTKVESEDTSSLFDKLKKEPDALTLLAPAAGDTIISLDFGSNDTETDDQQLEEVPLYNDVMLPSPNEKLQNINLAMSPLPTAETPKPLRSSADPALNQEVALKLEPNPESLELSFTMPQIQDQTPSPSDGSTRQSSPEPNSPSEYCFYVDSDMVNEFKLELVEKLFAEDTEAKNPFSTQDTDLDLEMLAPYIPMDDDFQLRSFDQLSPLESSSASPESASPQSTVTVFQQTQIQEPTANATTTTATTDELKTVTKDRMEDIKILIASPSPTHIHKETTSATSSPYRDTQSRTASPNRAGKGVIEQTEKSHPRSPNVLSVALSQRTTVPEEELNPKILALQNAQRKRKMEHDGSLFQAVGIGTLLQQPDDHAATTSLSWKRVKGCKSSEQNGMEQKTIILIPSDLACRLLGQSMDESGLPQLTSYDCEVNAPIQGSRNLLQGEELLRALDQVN
Sequence of Hepatocyte nuclear factor 6 (Homo sapiens) (Q9UBC0 whole entry, looked up, the tested form may be a part): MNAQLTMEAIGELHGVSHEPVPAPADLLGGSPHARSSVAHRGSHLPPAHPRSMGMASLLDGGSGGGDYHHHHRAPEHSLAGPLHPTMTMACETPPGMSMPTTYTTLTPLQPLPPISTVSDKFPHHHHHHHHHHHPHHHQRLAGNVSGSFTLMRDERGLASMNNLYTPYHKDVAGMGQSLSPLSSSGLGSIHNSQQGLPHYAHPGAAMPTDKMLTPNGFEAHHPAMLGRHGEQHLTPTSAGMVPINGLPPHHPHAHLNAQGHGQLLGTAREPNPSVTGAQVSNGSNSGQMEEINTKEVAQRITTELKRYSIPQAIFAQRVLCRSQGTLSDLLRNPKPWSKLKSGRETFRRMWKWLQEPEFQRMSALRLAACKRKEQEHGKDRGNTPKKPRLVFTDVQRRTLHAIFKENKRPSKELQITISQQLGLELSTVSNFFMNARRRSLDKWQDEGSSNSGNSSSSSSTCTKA
Sequence of Paired box protein Pax-6 (Homo sapiens) (P26367 whole entry, looked up): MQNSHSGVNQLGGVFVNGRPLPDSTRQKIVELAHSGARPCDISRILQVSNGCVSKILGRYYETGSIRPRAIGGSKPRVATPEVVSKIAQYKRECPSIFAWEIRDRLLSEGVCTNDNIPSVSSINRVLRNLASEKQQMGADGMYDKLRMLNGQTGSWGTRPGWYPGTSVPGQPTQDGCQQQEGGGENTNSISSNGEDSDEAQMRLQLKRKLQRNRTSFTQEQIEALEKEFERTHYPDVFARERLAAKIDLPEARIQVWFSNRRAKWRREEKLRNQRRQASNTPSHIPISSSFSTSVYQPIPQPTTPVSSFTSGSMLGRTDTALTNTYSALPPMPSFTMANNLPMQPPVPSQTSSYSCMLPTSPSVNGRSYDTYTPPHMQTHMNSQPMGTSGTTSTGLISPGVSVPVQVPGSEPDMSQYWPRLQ

Nc1ccc(N)c(Cl)c1
inactive: [1] | [2] | [4] | [5] | [6] | [9] | [13] | [14] | [16] | [17]
active: [3] 45.7 µM | [7] 57.2 µM | [8] 8.3 µM | [10] 26.2 µM | [11] 52.9 µM | [12] 8.87 µM | [15] 43.7 µM

COC(=O)/C=C/C(C)=C\C=C\C(C)=C\C=C\C=C(C)\C=C\C=C(C)\C=C\C(=O)O
active: [12] 60.8 µM
inactive: [1] | [2] | [3] | [4] | [5] | [6] | [7] | [8] | [9] | [10] | [11] | [18] | [19] | [13] | [14] | [15] | [16] | [20]

O=CC1CC1
inactive: [1] | [2] | [3] | [4] | [5] | [6] | [7] | [8] | [9] | [10] | [11] | [12] | [18] | [19] | [15] | [16] | [20] | [17]

C=C[C@](C)(O)CC[C@@H]1[C@@]2(C)CCCC(C)(C)[C@@H]2CC[C@@]1(C)O
active: [12] 0.357 µM
inactive: [1] | [2] | [3] | [4] | [5] | [6] | [7] | [8] | [9] | [10] | [11] | [18] | [14] | [15] | [16] | [20] | [17]

Cc1cc(O)c(Cl)c(C)c1Cl
inactive: [1] | [2] | [3] | [4] | [5] | [6] | [7] | [8] | [9] | [10] | [11] | [19] | [14] | [15] | [16]
active: [12] 15.1 µM

O=C(O)c1cc2ccccc2nc1C(=O)O
inactive: [1] | [2] | [3] | [4] | [5] | [6] | [7] | [8] | [10] | [11] | [12] | [18] | [19] | [14] | [15] | [16] | [20] | [17]

Cc1ccc2oc(=O)ccc2c1
inactive: [1] | [2] | [3] | [4] | [5] | [6] | [7] | [8] | [9] | [10] | [11] | [12] | [18] | [13] | [14] | [15] | [16] | [20] | [17]
